# This is part of a sample that, as a whole, favours compounds with a hit. Of some 83,000 tested, about 20% had one in any assay.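 Compound tested at a single concentration for 48 hours in 96-well plates; a percent growth value below 10 was scored as active.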 A number with no mark means an inactive call. Calls of active or inactive are those of the source.
# Test system: BT-549 breast
# Assay: NCI-60 one-dose screen, 48 h (100 = growth as untreated, 0 = no growth, -100 = all killed)
# Conditions: 10 µM unless noted
# Method: Growth inhibition of the BT-549 human tumor cell line is measured as a screen for anti-cancer activity. Cells are grown in 96 well plates and exposed to the test compound for 48 hours. Compounds are tested at a single concentration, which is 10^-5 M for most compounds. The reported endpoint is percent growth (GI% or GIPRCNT), where numbers from 0 - 100% represent growth inhibition, and numbers from -100% - 0 represent cell death. For example, a value of 40 represents 60% growth inhibition. A value of 0 means no net growth occurred over the course of the experiment. A value of -40 indicates 40% of cells at the beginning of the experiment died by the end of the experiment. A value of -100 means all cells are dead at the end of the experiment.
# NCI-60 Human Tumor Cell Lines Screen was performed using the standard one-dose NCI protocol, which is described in more detail at https://dtp.cancer.gov/discovery_development/nci-60/default.htm.
# Compounds with GIPRCNT values below 10 were considered active. Activity score was based on GIPRCNT using the following formula: […]
# Score is 0 for GIPRCNT values of 100 or above, 50 for GIPRCNT values of 0, and 100 for GIPRCNT values of -100.
row,SMILES,growth
1,O=C1Nc2ccccc2/C1=C/C(=O)c1ccc(N2CCOCC2)cc1,97%
2,Cc1nn(-c2ccccc2)c(N2CCOCC2)c1-c1nc2ccc([N+](=O)[O-])cc2[nH]1,96.8%
3,CCCc1cc2cc(-n3nc(C)c4c3CC(C)(C)CC4=O)cc(NC3CCSCC3)c2c(=O)[nH]1,61.5%
4,Cc1ccc(NC(=S)/N=c2/n(-c3ccccc3)nc3n2CCN3C2=NCCN2)cc1,-6.96% (active)
5,Cc1cnc([C@]23CC[C@@H](C)[C@H](C)[C@H]2C2=CC[C@@H]4[C@@]5(C)Cc6c([nH]c7ccccc67)C(C)(C)[C@@H]5CC[C@@]4(C)[C@]2(C)CC3)o1,46.5% [100 µM]
6,C[C@H]1[C@H](C)CC[C@]2(COC(=O)CCC(=O)O)CC[C@]3(C)C(=CC[C@@H]4[C@@]5(C)CCCNC(C)(C)[C@@H]5CC[C@]43C)[C@H]12,64% [100 µM]
7,C[C@H]1[C@H](C)CC[C@]2(C(=O)O)CC[C@]3(C)C(=CC[C@@H]4[C@@]5(C)C/C(=C/c6ccco6)C(=O)C(C)(C)[C@@H]5CC[C@]43C)[C@H]12,-62.5% [100 µM] (active)
8,CC(C)C1=NOC(=O)C1=Cc1cn(-c2ccccc2)nc1-c1ccc(Cl)cc1,117%
9,CC[C@]12C=CCN3CC[C@@]4(c5ccc(OC)cc5N(C)[C@H]4[C@@](O)(C(=O)OC)[C@@H]1OC(=O)CCC(=O)N[C@H](Cc1c[nH]c4ccccc14)C(=O)OC)[C@@H]32,-16.5% [100 µM] (active)
10,CN(C)CCCNc1nc(-c2cccc(C(Cl)(Cl)Cl)c2)nc(C(Cl)(Cl)Cl)n1,77.8%
11,O=C(O)CC1CCCCC1c1ccccc1 (stereo not given),96%
12,COc1cc(C(=O)/C=C/c2c(-c3ccc(F)cc3)nc3sccn23)cc(OC)c1OC,19.2%
13,COc1cc(C)cc2oc3oc(=N)c(C(=O)c4ccccc4)cc3c(=O)c12,97.3%
14,CO[C@H]1CC[C@@]2(C)C(=CC[C@H]3[C@@H]4C[C@H](O)C[C@@]4(C)CC[C@@H]32)C1,79.5%
15,Cc1cnc(N)nc1OCCNC(=O)c1cccc(-c2ccc(S(=O)(=O)Nc3ccc4c(c3)N(C(=O)C3CC3)CCC4)cc2)c1,66.2%
16,Brc1ccc(-c2nnc3c4[nH]ccc4ncn23)cc1,94.3%
17,N=C(N)c1ccc(-c2ccc(-c3ccc(-c4cccs4)s3)s2)cc1F,99.3%
18,CCCCOC(=O)c1cccc([N+](=O)[O-])c1,104%
19,CC(C)(C)c1cc(C(=O)Nc2ccccc2C(=O)NCCN)cc(C(C)(C)C)c1,99.2%
20,O=C1Nc2ccccc2/C1=C/C(=O)c1ccc(N2CCCCC2)cc1,90.8%

row,SMILES,growth
1,COc1cc2c(O)n(CCCN3CCOCC3)c3c4cnc5cccc(c(=O)c3c2cc1OC)c54,57.9%
2,COc1ccc(-c2cc(-c3ccc(Cl)cc3)nc(NCCCCNc3ccnc4cc(Cl)ccc34)n2)cc1,85.5%
3,CCN1c2ccccc2C(Cl)(c2ccc(N(C)C)cc2)c2ccccc21,62.1%
4,CCn1cc(-c2cc(-c3ccc(Cl)cc3)nc(N)n2)c(-c2ccc(Br)cc2)n1,91.3%
5,Cn1c(=O)c(C#N)c(-c2ccco2)n2c(S(=O)(=O)Cc3ccccc3)nnc12,73.7%
6,COc1ccc2c(c1)c(-c1noc(C(=O)c3cn(C)c4ncc(Br)cc34)n1)cn2C,82.7%
7,CCCCCCSc1ncnc2nc[nH]c12,82.6%
8,CC[C@]12C=CCN3CC[C@@]4(c5ccc(OC)cc5N(C)[C@H]4[C@@](O)(C(=O)OC)[C@@H]1OC(=O)CCC(=O)O[C@H]1CC[C@H]4[C@@H]5CCC6=CC(=O)CC[C@@H]6[C@H]5CC[C@]14C)[C@@H]32,-8.65% [100 µM] (active)
9,Cc1ccc(Cn2c(O)c(N=NC(=O)c3ccc(S(N)(=O)=O)cc3)c3ccccc32)cc1,102%
10,CN(C)CCOc1ccc(/C(=C(/CCCl)c2ccccc2)c2ccccc2)cc1,46.8%
11,C=C(C)[C@@H]1CC[C@]2(C(N)=O)CC[C@]3(C)[C@H](CC[C@@H]4[C@@]5(C)C/C(=C/c6cccnc6)[C@H](O)C(C)(C)[C@@H]5CC[C@]43C)[C@@H]12,26.6% [100 µM]
12,C=C(C)[C@@H]1CC[C@]2(C)[C@H](CC[C@@H]3[C@@H]([C@@](C)(O)CCC=C(C)C)CC[C@]32C)[C@@]1(C)CCC(=O)N1CCN(C)CC1,-84% [100 µM] (active)
13,COC(=O)c1c(C)[nH]c(/C=C2\N=C(c3ccc[nH]3)C=C2OC)c1C,0.541% (active)
14,CC(C)c1ccc(C(=O)Nc2nc3ccc(O)cc3s2)cc1,55.5%
15,CSc1nc2c(c(=O)n1C)C1(C(=O)N(Cc3ccccc3)c3ccccc31)c1c(nc(SC)n(C)c1=O)N2,104%
16,Nc1ccc(NC(=O)c2ccccc2)c2c1C(=O)c1ccccc1C2=O,101%
17,N#C/C(C(=O)c1ccccc1)=C1/C(=O)Nc2ccc(Br)cc21,99.2%
18,COc1ccc2nc3ccccc3c(NCCNCCO)c2c1,8.11% (active)
19,Cc1cccc(C[C@H](NC(=O)Nc2ccc(C)cc2F)C(=O)N[C@@H]2C(=O)N3C[C@H](O)C[C@H]3C(=O)N3CCN(C)C[C@H]3C(=O)N[C@@H](C)C(=O)N3C[C@H](C)C[C@H]3C(=O)O[C@H]2C)c1,22.1%
20,CN(C)c1cc(NN=C(c2ccc(O)cc2)c2ccc(O)cc2)c([N+](=O)[O-])cc1[N+](=O)[O-],115%

# From PubChem BioAssay (NCI)
